PubChem BioAssay AID488908 (National Center for Advancing Translational Sciences (NCATS), 2010)
Inconclusive results are not listed. Where a call stands in place of a potency, no number is given. Activity calls are given as the source filed them. The call rests on the fitted dose curve; in most records, active means well fitted inhibition curve with a large enough effect; inconclusive means small, poorly fitted or top-dose-only effect; inactive means flat fitted curve, though single readings scatter.

Assay: Secondary Assay for lipid storage modulators: Cytotoxcity for probe SAR
Conditions: Drosophila S3 cells viability, CellTiter-Glo luminescence, 24 h, with oleic acid added (1 µL, 400 µM); series mostly up to 46.1 µM
In short: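 Drosophila S3 embryonic cells, 5,000/well, exposed to compound at several concentrations with 400 uM oleic acid stock added, 24 h at 24 degrees C; viability by CellTiter-Glo luminescence.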

Row | Structure (SMILES) | Potency
1 | CCCn1c(-c2ccc(OC)cc2)cnc1SCC(=O)Nc1nc(C)c(C)s1 | inactive
2 | O=C(NC1CCCc2c1cnn2-c1ccc(F)cc1F)c1ccc(C2(C(F)(F)F)N=N2)cc1 (configuration not stated) | 3.97 µM (active)
3 | O=C(NC1CCCc2c1cnn2-c1ccc(F)cc1F)c1ccc2cc[nH]c2c1 (configuration not stated) | 22.3 µM (active)
4 | Cc1sc(NC(=O)Cc2cccs2)nc1-c1ccccc1 | inactive
5 | C[C@@H](NCCCc1cccc(C(F)(F)F)c1)c1cccc2ccccc12 | 28.1 µM (active)
6 | CC1=C(C(=O)NC2CCCc3c2cnn3-c2ccc(F)cc2F)OCCO1 (configuration not stated) | 0.996 µM (active)
7 | COc1ccc(Cl)cc1NC(=S)N1CCN(c2cccc(Cl)c2)CC1 | inactive
8 | COc1cc(NC(=S)N2CCN(c3ccccn3)CC2)c(OC)cc1Cl | inactive
9 | O=C(NC1CCCc2c1cnn2-c1ccccc1F)c1ccc2ncccc2c1 (configuration not stated) | 2.23 µM (active)
10 | O=C(NC1CCCc2c1cnn2-c1ccc(F)cc1F)C1CCCCC1 (configuration not stated) | 0.791 µM (active)
11 | CN(C)Cc1ccc(-c2nc3cccc4c3n2CCNC4=O)cc1 | inactive
12 | CCOc1ccc(CCNC(C)=O)cc1OCC | inactive
13 | CCOC(=O)C1CCN(C(=O)C2(NC(=O)Nc3ccccc3Cl)CCCCC2)CC1 | inactive
14 | Cc1ccc(-c2cnc(SCC(=O)Nc3nc(C)cs3)n2Cc2ccco2)cc1 | inactive
15 | CCn1c(C(=O)NCCc2ccc(OC)c(OC)c2)cc2sc(Cl)cc21 | inactive
16 | CCOC(=O)C1CCN(C(=O)C2(NC(=O)NCc3ccccc3)CCCCC2)CC1 | inactive
17 | O=C(NC1CCCc2c1cnn2-c1ccc(F)cc1F)c1cccs1 (configuration not stated) | 8.88 µM (active)
